This passage reports composite z-score and z-score results from PubChem BioAssay.

For assay [1], the system named is Human papillomavirus type 1a protein E7 (residues 44-93). Put plainly: small molecules binding HPV E7 44-93 – biochemical, small-molecule microarray, residues 44-93, 635 nm fluorescence, primary screen (AID 1108).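 Also: E7 fragment applied at 1 µg/mL in TBST for 1 h at 4 C; score combines spot fluorescence with its signal to noise ratio.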 As to conditions: fluorescence 635 nm, higher = more signal.
The nature of assay [2]: hepatitis C replication reporter changes, two-sided – Huh7 cells, luciferase reporter, HCV replication inhibitor project, primary screen (AID 1109).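 Also: huh7 hepatoma cells harbouring a luciferase neomycin HCV replicon reporter; luciferase luminescence as measure of HCV replicon replication; test concentration not given here.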 As to conditions: Huh7 HCV replicon luciferase reporter, 48 h; higher = more signal.
In assay [3] the target is Left-right determination factor 2 (Homo sapiens) (UniProt O00292). Nature of the assay: small molecules binding LEFTY2 protein – biochemical, small-molecule microarray, 635 nm fluorescence scan, primary screen (AID 1110). As to conditions: higher = more signal.
The target in assay [4] is Calmodulin-1 (Homo sapiens) (UniProt P0DP23). Put plainly: small molecules binding calmodulin-1 with EGTA – biochemical, small-molecule microarray, Cy5-labelled CALM1, profiling panel (AID 1111).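 Also: labelled calmodulin applied in Tris saline Tween buffer holding calcium plus EGTA and DTT.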 The conditions noted are these: Cy5-CALM1 binding fluorescence, higher = more signal.
For assay [5] the target is unchanged. Put plainly: small molecules binding Ca-loaded calmodulin-1 – biochemical, small-molecule microarray, Cy5-labelled CALM1, plus calcium, artefact control for SMM control-protein annotation, profiling panel (AID 1112).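 Also: score merges spot fluorescence with signal to noise from triplicate slides.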 As to conditions: Cy5-CALM1 binding fluorescence, higher = more signal.
A short description of assay [6]: probe aWnt5a binding to arrayed compounds – biochemical, biotinylated probe, 635/667 nm fluorescence, primary screen (AID 1113).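 Also: score merges 667 nm fluorescence intensity with signal-to-noise per printed feature.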 As to conditions: small-molecule microarray, higher = more signal.
Assay [7] can be described thus: probe aShh binding to arrayed compounds – biochemical, biotinylated probe, 635/667 nm fluorescence, primary screen (AID 1114).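 Also: probe is biotin-labelled aShh protein from a stem cell growth factor screen; measures binding of labelled protein to compounds printed on the slide; score merges feature fluorescence at 667 nm with signal-to-noise.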 As to conditions: small-molecule microarray, higher = more signal.
Assay [8] is described as follows: probe aNog binding to arrayed compounds – biochemical, biotinylated probe, 635/667 nm fluorescence, primary screen (AID 1115).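 Also: probe is biotinylated aNog protein used at 0.15 µg/mL for 1 h at 4 C; z-score combines 667 nm fluorescence of each spot with its signal to noise.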 The conditions noted are these: small-molecule microarray, higher = more signal.
Assay [9] deals with Torsin-1A-interacting protein 1 (Homo sapiens) (UniProt Q5JTV8). Put plainly: compound microarray binding of lysate hLAP1 – cell lysate, small-molecule microarray, COS7 lysate, 635/667 nm fluorescence, primary screen (AID 1116). As to conditions: 635 nm fluorescence, higher = more signal.
The target of assay [10] is Alpha-bungarotoxin (Bungarus multicinctus) (UniProt P60615). Put plainly: compounds binding labelled alpha-BTX control protein – biochemical, small-molecule microarray, Alexa647 label, 635/667 nm fluorescence, artefact control for SMM control protein annotation, profiling panel (AID 1117). As to conditions: alpha-BTX-A647 binding fluorescence, higher = more signal.
Sequence of Alpha-bungarotoxin (Bungarus multicinctus) (P60615 whole entry, looked up): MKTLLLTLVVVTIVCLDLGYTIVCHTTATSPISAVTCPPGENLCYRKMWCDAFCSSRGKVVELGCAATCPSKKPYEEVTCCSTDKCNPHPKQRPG

Sequence of Left-right determination factor 2 (Homo sapiens) (O00292 whole entry, looked up): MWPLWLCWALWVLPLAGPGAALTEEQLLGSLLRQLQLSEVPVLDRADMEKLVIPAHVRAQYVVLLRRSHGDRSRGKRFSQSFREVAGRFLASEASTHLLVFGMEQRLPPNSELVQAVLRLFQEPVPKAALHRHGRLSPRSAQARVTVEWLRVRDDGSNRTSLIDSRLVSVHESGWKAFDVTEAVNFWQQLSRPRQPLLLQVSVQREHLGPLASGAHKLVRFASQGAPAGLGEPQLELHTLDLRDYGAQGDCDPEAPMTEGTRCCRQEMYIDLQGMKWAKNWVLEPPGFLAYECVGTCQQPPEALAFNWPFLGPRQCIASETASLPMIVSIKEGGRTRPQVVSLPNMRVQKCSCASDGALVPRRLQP
Sequence of Torsin-1A-interacting protein 1 (Homo sapiens) (Q5JTV8 whole entry, looked up): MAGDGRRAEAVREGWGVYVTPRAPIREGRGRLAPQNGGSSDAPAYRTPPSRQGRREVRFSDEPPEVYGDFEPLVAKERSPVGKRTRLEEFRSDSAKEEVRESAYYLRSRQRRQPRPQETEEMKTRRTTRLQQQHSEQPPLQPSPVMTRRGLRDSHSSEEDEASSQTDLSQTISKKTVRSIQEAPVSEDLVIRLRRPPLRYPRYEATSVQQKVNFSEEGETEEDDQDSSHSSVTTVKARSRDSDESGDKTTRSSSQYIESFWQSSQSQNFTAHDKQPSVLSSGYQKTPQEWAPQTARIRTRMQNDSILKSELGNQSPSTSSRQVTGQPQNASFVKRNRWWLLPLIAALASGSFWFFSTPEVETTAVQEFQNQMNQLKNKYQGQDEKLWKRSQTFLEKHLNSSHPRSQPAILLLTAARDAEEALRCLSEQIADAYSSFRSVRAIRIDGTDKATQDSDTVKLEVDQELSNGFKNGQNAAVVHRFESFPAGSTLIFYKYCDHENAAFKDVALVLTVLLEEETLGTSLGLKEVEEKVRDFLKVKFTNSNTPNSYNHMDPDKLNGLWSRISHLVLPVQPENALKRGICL

For the compound `COC(=O)[C@@]1(Cc2ccc(F)cc2)[C@H]2c3cc(C(=O)N4CCCC4)n(CCO)c3C[C@H]2CN1C(=O)c1ccccc1`, the composite z-score in assay [1] was 0.0213; in assay [3] it was -0.83; in assay [4] it was -0.07; in [5], 0.723; in assay [6], 0.229; in assay [7], 0.381. Besides, the composite z-score was -0.662 in assay [8], 0.956 in assay [9] and -0.063 in assay [10]. In addition, in assay [2], the z-score is -1.
Regarding `CCOC(=O)C1=C(C(=O)OCC)N(S(=O)(=O)CC[Si](C)(C)C)[C@H](c2ccccc2)CC1`, the composite z-score in assay [1] is 1.3; in assay [3], -0.171; in assay [4] it was 0.435; in assay [5], 0.161; in assay [6], 0.0307; in assay [7], -0.164. The composite z-score came to 0.118 in [8], 0.356 in assay [9] and 1.23 in assay [10]. The z-score in [2] is -2.8.
Turning to `COC(=O)c1ccc([C@H](NC(=O)c2ccccc2)[C@]2(C)C[C@H]2C2CCCCC2)cc1`, the composite z-score in assay [1] is 1.3; in assay [3] it was -0.254; in assay [4], 1.73; in [5] it was 1.47; in assay [6], 0.0805; in assay [7] it was 0.315. In addition, the composite z-score is 1.68 in assay [8], 0.462 in [9] and 1.09 in assay [10]. In assay [2], this compound gave a z-score of -1.61.
`N[C@@H](Cc1ccccc1)Cn1cc(C2(O)CCCCC2)nn1`: the composite z-score was 0.488 in [1]; 0.0904 in assay [3]; 0.816 in [4]; -0.431 in [5]; -0.0236 in assay [6]; 0.23 in assay [7]. The composite z-score was -0.0827 in [8], 0.228 in assay [9] and 0.967 in assay [10]. In assay [2], this compound registered a z-score of 0.118.
As to `C[C@]1(C(=O)NCC(F)(F)F)c2ccccc2C(=O)N(Cc2ccc(OC(F)(F)F)cc2)[C@H]1c1ccc(CO)cc1`, the composite z-score in [1] was 0.26; in assay [3], -0.143; in assay [4] it was -0.0779; in assay [5], -0.373; in [6] it was -0.154; in assay [7] it was -0.0626. For the same compound, the values for the composite z-score in assay [8], in [9] and in [10] were -0.519, -0.115 and 0.25, respectively. Besides, the z-score in assay [2] is -1.11.
For `CCCC[C@@H]1C[C@H]1[C@@H](NC(=O)Cc1ccccc1)c1ccc(Cl)cc1`, the composite z-score in [1] was 1.37; in assay [3], -0.496; in [4], 2.44; in assay [5] it was 1.53; in [6] it was 0.225; in assay [7] it was 1.47. Further, the composite z-score in assay [8] turned out to be 0.905; in [9], 1.12; in assay [10], 2.14. Moreover, the z-score in assay [2] is -1.79.
Consider `C=CCC(OC(C)=O)[C@@H]1[C@@H](N(Cc2cc3ccccc3o2)C(=O)c2cccc3ccccc23)c2cc(OCCCO)ccc2N1C(=O)c1ccc2ccccc2c1` (stereo not given in full), for which the composite z-score in assay [1] is -0.0617; in assay [3], -0.338; in assay [4] it was -0.0758; in [5] it was 0.63; in assay [6], 0.0047; in assay [7], -0.138. Besides, the composite z-score in assay [8] is -0.12; in assay [9], 0.414; in [10] it was 0.0671. Further, the z-score in assay [2] was -0.0143.
`CC1CC/C=C\[C@H]2OC34C=CCN(c5ccc(Cl)cc5)C(=O)[C@H]3N(CCCO)C(=O)[C@]4(C)C2C(=O)O1` (stereo not given in full): the composite z-score in assay [1] is -0.678; in [3], -1.33; in [4] it was -0.484; in [5], 0.456; in assay [6], -0.124; in [7], -0.0553. In addition, the figures for the composite z-score in assay [8], in [9] and in assay [10] were -0.0211, -1.06 and -0.859, respectively. Besides, the z-score in assay [2] was -1.07.
As for `O=C1c2ccccc2[C@@]2(Cc3ccccc3N(Cc3ccccc3)C2=O)[C@H](c2ccc(CO)cc2)N1Cc1ccccc1`, the composite z-score in assay [1] was 0.145; in assay [3], -1.09; in assay [4], -0.73; in assay [5], 0.242; in assay [6], -0.236; in assay [7], -0.153. The figures for the composite z-score in [8], in [9] and in assay [10] were -0.36, -0.516 and -0.114, respectively. The z-score in assay [2] is -0.173.
Regarding `COCCOC(=O)N1C(=O)[C@@]2(c3cc(C#CCNC(N)=O)ccc31)[C@H](C(=O)NC[C@H](O)c1ccccc1)[C@H]1C(=O)O[C@H](c3ccccc3)[C@H](c3ccccc3)N1[C@@H]2c1ccc(OCCO)cc1`, the composite z-score was 1.11 in assay [1]; 0.319 in assay [3]; 0.565 in [4]; 0.442 in assay [5]; -0.0459 in assay [6]; 0.13 in assay [7]. Also, the composite z-score came to 1.09 in assay [8], 1.47 in [9] and 0.41 in assay [10]. For the same compound, in [2], the z-score was found to be 0.724.
Consider `CO[C@H]1O[C@H](CO)[C@@H](OC(=O)Nc2ccccc2)[C@@H]2OC(=O)[C@H](Cc3ccccc3)C/C=C/C[C@@H](Cc3ccccc3)C(=O)O[C@@H]12`, for which the composite z-score in [1] is 1.04; in assay [3] it was 0.587; in assay [4], 1.68; in assay [5], -0.123; in assay [6] it was -0.0545; in assay [7], 0.0639. Further, the composite z-score in assay [8] came to 0.696; in assay [9], 1.07; in [10], 0.269. Also, the z-score in [2] is -3.45.
As for `CCOC(=O)C1=CC[C@@H](c2ccc(F)cc2)N(S(=O)(=O)c2ccc(C)cc2)[C@H]1c1ccc([N+](=O)[O-])cc1`, the composite z-score in [1] was 1.34; in [3], -0.248; in [4], 1.56; in assay [5], -0.171; in assay [6], 0.0323; in assay [7], -0.138. Further, the composite z-score was -0.158 in [8], 0.341 in [9] and 0.937 in assay [10]. The z-score in assay [2] is -1.05.
Regarding `COC(=O)[C@@]1(CCS(=O)(=O)c2ccccc2)N=C(c2ccc(OCCCO)cc2)O[C@H]1c1ccccc1N=[N+]=[N-]`, the composite z-score in assay [1] is 1.38; in [3], 0.406; in assay [4], 1.29; in assay [5], 0.383; in assay [6] it was -0.0455; in assay [7] it was -0.0904. Further, the composite z-score in assay [8] came to 0.424; in assay [9], 0.861; in assay [10], 2.23. The compound further yielded a z-score in [2] of -1.83.
Consider `CC(=O)NCCCC[C@@H]1NC(=O)[C@H]2C[C@@H](C(=O)NCCCCCC[N+](C)(C)C)[C@@H](c3ccc(O)cc3)N2C1=O`, for which the composite z-score was 1.4 in assay [1]; 0.62 in assay [3]; -0.183 in assay [4]; -0.906 in assay [5]; -0.107 in assay [6]; -0.153 in assay [7]. In addition, the composite z-score in [8] was 0.762; in assay [9], 0.611; in assay [10], 0.472. The same compound displayed a z-score in assay [2] of 1.38.
For the compound `CC(=O)NCCCC[C@@H]1NC(=O)[C@@H]2C[C@H](C(=O)NCCCCCC[N+](C)(C)C)[C@H](c3ccc(O)cc3)N2C1=O`, the composite z-score is 1.11 in assay [1]; 0.943 in assay [3]; -0.504 in [4]; -0.901 in [5]; -0.15 in assay [6]; 0.0278 in assay [7]. Further, the composite z-score in [8] is -0.347; in [9], 0.343; in assay [10], -0.659. Further, in assay [2], the z-score is 0.825.
`O=C(NCCO)C1=C[C@H](Oc2ccccc2I)[C@@H](O)[C@H](NCc2ccc(F)cc2)C1`: the composite z-score in assay [1] was -0.938; in [3], 0.949; in [4], -0.815; in [5], -2.87; in assay [6], -0.237; in assay [7], -0.262. Further, the composite z-score is -0.0542 in assay [8], 5.01 in assay [9] and -0.89 in assay [10]. In [2], the z-score was -3.66.
